Sampled rows, rich in hits. Any-hit rate of the full collection: about 1.2%.
PKA-R1A act: activates the PKA-R1A holoenzyme complex. activation, % at 11.4 µM. PKA-R1A dissociation, Cy5-IP20 fluorescence polarization; scaled: DMSO 0%, 113 µM cGMP 100%. P00514+P68181. hit rate 0.083% among 340,000. AID 504707;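 active means percent activation above the mean of all tested compounds plus 3 SD, cut at about 19% in these data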;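 further: higher means more PKAc released from R1A so a rise in polarization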
PG9 Ab binder: PG9 antibody binding by small molecule | TR-FRET gp120-PG9 antibody binding | inhibition, % at 6.7 µM | hit rate 0.43% among 360,000; in the data active means inhibition above about 8.5%
NR1D1 modulator: modulates human Rev-erb alpha binding to DNA; P20393; Rev-erbα–FITC-DNA binding, fluorescence polarization, 90 min; activity, % at 10 µM; hit rate 0.79% among 370,000;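 active means activity above about 14%, limit read from the data; passing the limit was not always enough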;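 further: 0% = DMSO wells with 35 nM protein and 100% = DMSO wells with 750 nM protein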
PKA-R2B act: activators of human PKA-R2B complex; P22694+P31323; PKA-R2B holoenzyme dissociation, Cy5-IP20 fluorescence polarization; R2B truncated from residue 108, S112A mutant; 0% DMSO only, 100% 113 µM cGMP; activation, % at 11.4 µM; hit rate 0.079% among 340,000; AID 504700;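 active means activation above a cutoff set at the mean over all compounds plus 3 SD, cut at about 18% in these data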;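 further: higher means more holoenzyme dissociation and a rise in polarization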
Target sequence (P31323 whole entry, looked up, other chains not shown, the tested form may be a part): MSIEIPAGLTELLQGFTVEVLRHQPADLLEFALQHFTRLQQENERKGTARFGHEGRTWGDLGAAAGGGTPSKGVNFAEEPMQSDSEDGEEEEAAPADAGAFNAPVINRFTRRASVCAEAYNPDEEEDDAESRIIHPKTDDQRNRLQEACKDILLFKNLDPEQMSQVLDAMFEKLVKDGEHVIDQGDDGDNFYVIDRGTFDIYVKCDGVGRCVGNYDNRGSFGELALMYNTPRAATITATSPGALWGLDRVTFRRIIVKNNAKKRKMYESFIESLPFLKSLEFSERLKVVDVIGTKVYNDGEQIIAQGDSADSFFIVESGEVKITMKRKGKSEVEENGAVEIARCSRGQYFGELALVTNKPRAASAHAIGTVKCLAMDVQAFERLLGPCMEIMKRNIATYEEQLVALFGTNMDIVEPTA
NR1D1 mod conf: Rev-erb alpha (human) modulation, hit confirmation; shares compounds with NR1D1 modulator; Rev-erb alpha FITC-DNA binding, fluorescence polarization, 90 min; activation, % at 25 µM; hit rate 61% among 3,000; AID 1259319;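 active means activation at or above a set limit, or at least 3 SD above the negative control mean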;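 further: 0% = 35 nM protein with DMSO and 100% = 750 nM protein high control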
RORg counter: affects RORgamma DNA binding in a Rev-erb alpha counter-screen. shares compounds with NR1D1 modulator. purified RORgamma protein-FITC-DNA binding, fluorescence polarization. IC50, µM. hit rate 8% among 910. AID 1259320;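 active means Compounds whose fitted half-maximal concentration for disrupting protein-DNA binding is below 10 micromolar; the record names Rev-erb in its text, so the target is in doubt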
Numbers without * were called inactive.

Screening CCc1ccc2nc(NC(=O)Cn3cnc4ccccc4c3=O)sc2c1 returned PKA-R1A act -6, PG9 Ab binder 3, NR1D1 modulator -6 and PKA-R2B act 5.
CCn1c(SCC(=O)Nc2ccc(C(C)=O)cc2)nc2nc3c(cc2c1=O)CCCC3 was read as PKA-R1A act -2, PG9 Ab binder 0, NR1D1 modulator 17*, PKA-R2B act 2 and NR1D1 mod conf 5.
Screening CCc1nnc(NC(=O)c2ccc(OCc3c(C)noc3C)c(OC)c2)s1 returned PKA-R1A act -4, PG9 Ab binder -2, NR1D1 modulator -4 and PKA-R2B act 4.
`OCC[n+]1ccc(/C=C/c2c[nH]c3ccccc23)cc1` gave PKA-R1A act 3, PG9 Ab binder -16, NR1D1 modulator 161*, PKA-R2B act -3, NR1D1 mod conf 144* and RORg counter inactive.
Cc1ccc(-c2nc3ncccn3c2NC(=O)c2ccc(F)cc2)cc1 was read as NR1D1 modulator 1.
CC(=O)[C@H]1CCC2C3C[C@H](C)C4=CC(=O)CC[C@]4(C)C3[C@@H](O)C[C@@]21C (stereo not given in full) was read as NR1D1 modulator -2.
For CC(=O)N1CCN(c2ccc(OCC3CO[C@](Cn4ccnc4)(c4ccc(Cl)cc4Cl)O3)cc2)CC1 (stereo not given in full) the results were NR1D1 modulator 7.
CC(=O)N1CCN(C(=O)CN2C(=O)CC(C)(C)S(=O)(=O)c3ccccc32)CC1 was read as NR1D1 modulator -3.
Screening Cc1c(N2C(=O)/C(=C/c3ccc(N(C)C)cc3)N(C)C2=S)c(=O)n(-c2ccccc2)n1C returned PKA-R1A act -9, PG9 Ab binder -17, NR1D1 modulator 22*, PKA-R2B act 1 and NR1D1 mod conf 19*.
COc1ccc(-c2cc3c(=O)n(CC(=O)NCc4ccc(Cl)cc4)ncn3n2)cc1 was read as PKA-R1A act -6, PG9 Ab binder 0, NR1D1 modulator 21*, PKA-R2B act -1 and NR1D1 mod conf 5.
O=C(CCn1nnc(-c2cccs2)n1)N1CCCC1 was read as NR1D1 modulator 4.
CCOC(=O)C1CCN(C(c2cc3ccc(C)c(C)c3[nH]c2=O)c2nnnn2C2CCCCC2)CC1 (stereo not given) was read as PKA-R1A act 10, PG9 Ab binder -2, NR1D1 modulator 69*, PKA-R2B act 14 and NR1D1 mod conf 97*.
For CCn1c(=O)c(C(=O)NNC(=O)Cc2ccccc2)c(O)c2ccccc21 the results were PKA-R1A act -8, PG9 Ab binder -2, NR1D1 modulator 33*, PKA-R2B act 7 and NR1D1 mod conf 11.
`CC(=O)N1CCc2cc(S(=O)(=O)NCCC(=O)N(C)C3CCCCC3)ccc21` gave NR1D1 modulator -4.
O=C1C(=O)N(Cc2ccncc2)C(c2cccc(O)c2)/C1=C(\O)c1ccc2c(c1)OCCO2 (stereo not given) was read as PKA-R1A act 1, PG9 Ab binder 8, NR1D1 modulator 1 and PKA-R2B act -1.
`CCC[C@@H](/C=C/C(=O)OC(C)(C)C)Sc1ccc(OC)cc1` gave NR1D1 modulator 1.
O=C(N=c1ccn(-c2nc3ccccc3nc2NS(=O)(=O)c2ccc(Cl)cc2)cc1)c1cccs1 was read as PKA-R1A act -8, PG9 Ab binder 2, NR1D1 modulator 91*, PKA-R2B act 2, NR1D1 mod conf 33* and RORg counter inactive.
C=CCN1C(=O)[C@H](CC(=O)NCCC(C)C)[C@@]2(C(=O)OCC)CCCC=C12 was read as NR1D1 modulator 7.
`CCN1C(=O)CSC1=NC1C2CC3CC(C2)CC1C3` (stereo not given) gave PKA-R1A act 13, PG9 Ab binder -1, NR1D1 modulator 42*, PKA-R2B act 15, NR1D1 mod conf 48* and RORg counter >40.

From PubChem BioAssay
